Laboratory results reported in PubChem BioAssay (Tox21).
Where “and” joins values, the source holds several entries; their conditions need not be identical. Equal values may be shown once. Records with an inconclusive call do not appear. Entries that show only a call come without a potency. A structure can be active in one record and inactive in another. Calls of active or inactive are those of the source. Unless noted, calls follow the shape of the dose curve; as a rule, active = well fitted curve in the direction sought with a large enough effect in the repeat runs; inconclusive = weak or mixed curves; inactive = no such curve, though single readings can be large; an effect the other way counts as inactive or inconclusive.

Tests used:
[1] = qHTS assay to identify small molecule agonists of the hypoxia (HIF-1) signaling pathway (AID 1224846; active = well fitted activation curve with a large enough effect in the signal ratio in the repeat runs, not every such curve was filed as active; the % refers to the signal ratio)
In short: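 Beta-lactamase FRET read-out (CCF4-AM substrate) from ME-180 cells carrying an HRE-driven bla reporter, after 17 hrs compound exposure at 37C/5% CO2. Cells were seeded at 2,000 per well in 0.5% dialyzed FBS medium and preincubated 5 hrs.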

[2] = qHTS assay to identify small molecule agonists of H2AX - cell viability counter screen (AID 1224847; calls by dose curve; also: nearly all actives have a fitted effect of over 30% in size; also: potency is read from the fitted curve at half-maximal effect)
In short: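 Quantitative HTS viability measurement: CHO-K1 wild-type cells in serum (10% FBS) medium, short 3 hr drug exposure at 37C with 0.76% DMSO, CellTiter-Glo luminescent detection.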

[3] = qHTS assay to identify small molecule antagonists of the estrogen related receptor (ERR) signaling pathway from Tox21 library (AID 1224848); also: nearly all actives have a fitted effect of over 50% in size
In short: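 First, 2,000 ERR cells per well were plated and held 6 h at 37 C/5% CO2. Next, compounds in DMSO were pinned in and left 18 h at 37 C. Finally, ONE-Glo was added and luminescence read after 30 min at room temperature.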

[4] = qHTS assay to identify small molecule agonists of the estrogen related receptor (ERR) signaling pathway from Tox21 library (AID 1224849; calls by dose curve; also: nearly all actives have a fitted effect of over 15% in size); settings: ERR reporter cell line, ONE-Glo luciferase, 18 h
In short: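 Luminescence readout (ONE-Glo, 30 min RT) after 18 h compound exposure at 37 C of NTP-supplied ERR reporter cells; cells were plated 6 h before compound addition by pin tool.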

[5] = qHTS RealTime-Glo MT Cell Viability Assay in HepG2 cells - 24 hour (AID 1224867); also: nearly all actives have a fitted effect of over 50% in size; also: potency is read from the fitted curve at half-maximal effect
In short: (§1)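 Luminescence read-out: viable HepG2 cells reduce a prosubstrate to a NanoLuc substrate, giving a signal proportional to live cell number. Reads taken at 0, 8, 16, 24, 32 and 40 h of compound exposure at 37 C.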

[6] = qHTS RealTime-Glo MT Cell Viability Assay in HEK293 cells - 32 hour (AID 1224868); also: nearly all actives have a fitted effect of over 50% in size; also: potency is read from the fitted curve at half-maximal effect
In short: (§2)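 Nonlytic real-time viability readout: viable cells convert prosubstrate to NanoLuc substrate, giving luminescence proportional to live cell number. HEK293, 600 cells/well, compound added after 5 h, continuous culture at 37 C.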

[7] = qHTS RealTime-Glo MT Cell Viability Assay in HepG2 cells - 40 hour (AID 1224870); also: nearly all actives have a fitted effect of over 50% in size
In short: (§3)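 HepG2 cells mixed with RealTime-Glo MT reagents (NanoLuc plus cell-permeant prosubstrate) were seeded at 600 cells/well, incubated 5 h at 37 C/5% CO2, then pinned with compounds in DMSO; nonlytic luminescence tracked viability during 40 h treatment.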

[8] = A CellTox Green Cytotoxicity Assay to monitor cytotoxicity in HEK293 cells - 40 hour (AID 1224871); also: nearly all actives have a fitted effect of over 45% in size; also: potency is read from the fitted curve at half-maximal effect
In short: (§4)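 Read-out: fluorescence of a cell-impermeant cyanine dye staining DNA of dead cells, proportional to cytotoxicity. HEK293, 600 cells/well with reagent, compound (23 nL DMSO) added after 5 h; reads at 0, 8, 16, 24, 32, 40 h.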

[9] = qHTS RealTime-Glo MT Cell Viability Assay in HEK293 cells - 16 hour (AID 1224872); also: nearly all actives have a fitted effect of over 50% in size; also: potency is read from the fitted curve at half-maximal effect
In short: as §2

[10] = qHTS RealTime-Glo MT Cell Viability Assay in HepG2 cells - 8 hour (AID 1224873); also: nearly all actives have a fitted effect of over 55% in size; also: potency is read from the fitted curve at half-maximal effect
In short: as §3

[11] = qHTS RealTime-Glo MT Cell Viability Assay in HEK293 cells - 40 hour (AID 1224874); settings: RealTime-Glo luminescence; max response: stronger effect = lower value; also: nearly all actives have a fitted effect of over 50% in size; also: potency is read from the fitted curve at half-maximal effect
In short: (§5)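 Luminescence readout at each listed time point; HEK293, 600 cells/well, RealTime-Glo MT reagent added with cells; compounds pinned (23 nL in DMSO) after 5 h at 37 C; continuous culture at 37 C.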

[12] = A CellTox Green Cytotoxicity Assay to monitor cytotoxicity in HEK293 cells - 24 hour (AID 1224875); also: nearly all actives have a fitted effect of over 45% in size; also: potency is read from the fitted curve at half-maximal effect
In short: as §4

[13] = A CellTox Green Cytotoxicity Assay to monitor cytotoxicity in HepG2 cells - 16 hour (AID 1224876); also: nearly all actives have a fitted effect of over 45% in size; also: potency is read from the fitted curve at half-maximal effect
In short: (§6)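 HepG2, 600 cells/well premixed w/ CellTox Green; 5 h settle, 37 C/5% CO2; pintool cpd add (DMSO); 37 C, 40 h; fluorescence read at 0, 8, 16, 24, 32, 40 h.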

[14] = qHTS RealTime-Glo MT Cell Viability Assay in HepG2 cells - 32 hour (AID 1224877); also: nearly all actives have a fitted effect of over 55% in size; also: potency is read from the fitted curve at half-maximal effect
In short: as §1

[15] = A CellTox Green Cytotoxicity Assay to monitor cytotoxicity in HepG2 cells - 24 hour (AID 1224878); also: nearly all actives have a fitted effect of over 45% in size; also: potency is read from the fitted curve at half-maximal effect
In short: as §6

[16] = A CellTox Green Cytotoxicity Assay to monitor cytotoxicity in HepG2 cells - 40 hour (AID 1224879); also: nearly all actives have a fitted effect of over 40% in size; also: potency is read from the fitted curve at half-maximal effect
In short: as §6

[17] = qHTS RealTime-Glo MT Cell Viability Assay in HEK293 cells - 0 hour (AID 1224880)
In short: as §5

[18] = A CellTox Green Cytotoxicity Assay to monitor cytotoxicity in HEK293 cells - 32 hour (AID 1224881); also: nearly all actives have a fitted effect of over 40% in size
In short: as §4

[19] = qHTS assay to identify small molecule agonists of H2AX (AID 1224845; active = well fitted activation curve with a large enough effect in the signal ratio in the repeat runs, not every such curve was filed as active; the % refers to the signal ratio)
In short: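 Wild-type CHO-K1 cells plated overnight, then exposed 3 hr at 37C to compounds at 15 concentrations (0.76% DMSO). Lysed, then HTRF anti-pH2AX(S139)-cryptate/anti-H2AX-d2 detection after 24 hr at room temperature; emissions 665 and 620 nm.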

[20] = A CellTox Green Cytotoxicity Assay to monitor cytotoxicity in HEK293 cells - 0 hour (AID 1224869); also: nearly all actives have a fitted effect of over 50% in size
In short: as §4

## CCOP(=O)(OCC)OCC
[1]
  outcome: inactive
[2]
  Potency: inactive
[3]
  Potency: inactive
[4]; at 92.4 µM (top of the series)
  activity change, positive = activation: -7.79% (inactive) and 1.86% (inactive)
[5]
  Potency: inactive
[6]
  Potency: inactive
[7]
  Potency: inactive
[8]
  Potency: inactive
[9]
  Potency: inactive
[10]
  Potency: inactive
[11]
  max response: 0.385% (inactive) and 0.0295% (inactive)
[12]
  Potency: inactive
[13]
  Potency: inactive
[14]
  Potency: inactive
[15]
  Potency: inactive
[16]
  Potency: inactive
[17]
  Potency: inactive
[18]
  Potency: inactive

## CCCCOC(=O)COC(=O)c1ccccc1C(=O)OCCCC
[1]
  outcome: inactive
[2]
  Potency: inactive
[3]
  Potency: inactive
[4]; at 92.4 µM (top of the series)
  activity change, positive = activation: 4.38% (inactive) and 0.695% (inactive)
[5]
  Potency: inactive
[6]
  Potency: inactive
[7]
  Potency: inactive
[8]
  Potency: inactive
[9]
  Potency: inactive
[10]
  Potency: inactive
[11]
  max response: -1.67% (inactive) and 1.98% (inactive)
[12]
  Potency: inactive
[13]
  Potency: inactive
[14]
  Potency: inactive
[15]
  Potency: inactive
[16]
  Potency: inactive
[17]
  Potency: inactive
[18]
  Potency: inactive

## COC(=O)Nc1nc2ccccc2[nH]1
[19]
  Potency: inactive
[1]
  outcome: inactive
[2]
  Potency: inactive
[5]
  Potency: inactive
[20]
  Potency: inactive
[7]
  Potency: inactive
[8]
  Potency: inactive
[9]
  Potency: inactive
[10]
  Potency: inactive
[12]
  Potency: inactive
[13]
  Potency: inactive
[14]
  Potency: inactive
[15]
  Potency: inactive
[16]
  Potency: 5.49 µM (active) and 11 µM (active)
[17]
  Potency: inactive
[18]
  Potency: inactive

## COc1ccc(O)c(C(C)(C)C)c1
[19]
  Potency: inactive
[1]
  outcome: inactive
[2]
  Potency: inactive
[5]
  Potency: inactive
[6]
  Potency: inactive
[7]
  Potency: inactive
[8]
  Potency: inactive
[9]
  Potency: inactive
[10]
  Potency: inactive
[11]
  max response: -6.92% (inactive) and 11.9% (inactive)
[12]
  Potency: inactive
[13]
  Potency: inactive
[14]
  Potency: inactive
[17]
  Potency: inactive
[18]
  Potency: inactive

## ClC(Cl)(Cl)Br
[19]
  Potency: inactive
[1]
  outcome: inactive
[2]
  Potency: inactive
[5]
  Potency: inactive
[6]
  Potency: inactive
[7]
  Potency: inactive
[8]
  Potency: inactive
[9]
  Potency: inactive
[10]
  Potency: inactive
[11]
  max response: -0.387% (inactive) and 6.81% (inactive)
[12]
  Potency: inactive
[13]
  Potency: inactive
[14]
  Potency: inactive
[15]
  Potency: inactive
[16]
  Potency: inactive
[17]
  Potency: inactive

## c1ccc(C2CO2)cc1 (stereo not drawn)
[19]
  Potency: inactive
[1]
  outcome: inactive
[2]
  Potency: inactive
[5]
  Potency: inactive
[6]
  Potency: inactive
[7]
  Potency: inactive
[8]
  Potency: inactive
[9]
  Potency: inactive
[10]
  Potency: inactive
[11]
  max response: -2.54% (inactive) and -3.91% (inactive)
[12]
  Potency: inactive
[13]
  Potency: inactive
[14]
  Potency: inactive
[15]
  Potency: inactive
[16]
  Potency: inactive
[17]
  Potency: inactive
[18]
  Potency: inactive

## CC(C)=CC1C(C(=O)OCN2C(=O)C3=C(CCCC3)C2=O)C1(C)C (stereo not drawn)
[19]
  Potency: inactive
[1]
  outcome: inactive
[4]; at 42.5 µM (top of the series)
  activity change, positive = activation: -16.7% (inactive)
[4]; at 92.4 µM (top of the series)
  activity change, positive = activation: -22.5% (inactive)
[5]
  Potency: inactive
[6]
  Potency: inactive
[20]
  Potency: inactive
[7]
  Potency: inactive
[8]
  Potency: inactive
[9]
  Potency: inactive
[10]
  Potency: inactive
[11]
  max response: 2.99% (inactive)
[12]
  Potency: inactive
[13]
  Potency: inactive
[14]
  Potency: inactive
[15]
  Potency: inactive
[16]
  Potency: inactive
[17]
  Potency: inactive
[18]
  Potency: inactive

## CCC1(c2ccc(N)cc2)CCC(=O)NC1=O (stereo not drawn)
[19]
  Potency: inactive
[2]
  Potency: inactive
[3]
  Potency: inactive
[4]; at 42.5 µM (top of the series)
  activity change, positive = activation: 5.08% (inactive)
[4]; at 92.4 µM (top of the series)
  activity change, positive = activation: -19.8% (inactive)
[5]
  Potency: inactive
[6]
  Potency: inactive
[20]
  Potency: inactive
[8]
  Potency: inactive
[9]
  Potency: inactive
[10]
  Potency: inactive
[11]
  max response: 6.38% (inactive)
[12]
  Potency: inactive
[13]
  Potency: inactive
[14]
  Potency: inactive
[15]
  Potency: inactive
[16]
  Potency: inactive
[17]
  Potency: inactive

## CCOS(=O)(=O)OCC
[1]
  outcome: inactive
[2]
  Potency: inactive
[5]
  Potency: inactive
[6]
  Potency: inactive
[20]
  Potency: inactive
[7]
  Potency: inactive
[8]
  Potency: inactive
[9]
  Potency: inactive
[10]
  Potency: inactive
[11]
  max response: 6.05% (inactive)
[12]
  Potency: inactive
[13]
  Potency: inactive
[14]
  Potency: inactive
[15]
  Potency: inactive
[16]
  Potency: inactive
[17]
  Potency: inactive
[18]
  Potency: inactive

## Oc1ccc(Cl)cc1Cc1ccccc1
[2]
  Potency: 89.8 µM (active) and 81 µM (active)
[5]
  Potency: inactive and 49.6 µM (active)
[6]
  Potency: 21.9 µM (active) and 19.7 µM (active)
[7]
  Potency: inactive
[8]
  Potency: 11 µM (active) and 21.3 µM (active)
[9]
  Potency: 21.9 µM (active) and 17.6 µM (active)
[10]
  Potency: 49.6 µM (active) and inactive
[11]
  Potency: 21.9 µM (active) and 27.9 µM (active)
[12]
  Potency: 8.71 µM (active)
[13]
  Potency: inactive and 33.1 µM (active)
[14]
  Potency: inactive and 49.6 µM (active)
[15]
  Potency: inactive and 15.7 µM (active)
[16]
  Potency: inactive and 19.7 µM (active)
[17]
  Potency: inactive
